Measurements from PubChem BioAssay (NCI).
This is part of a sample that, as a whole, favours compounds with a hit. Of some 83,000 tested, about 20% had one in any assay.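 In brief: 96-well plates, 48 h treatment, single concentration, percent growth endpoint.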 Unmarked numbers belong to inactive results. The source made the active and inactive calls. Rule for the calls: active = growth percent below 10; inactive = the rest.

Columns and labels:
Test in all cases: NCI-60 one-dose screen, 48 h (100 = growth as untreated, 0 = no growth, -100 = all killed)
Conditions in all cases: 10 µM
[1] = tested on: SK-MEL-2 melanoma
[2] = tested on: EKVX NSCLC
[3] = tested on: SN12C renal
[4] = tested on: UO-31 renal
[5] = tested on: TK-10 renal
[6] = tested on: ACHN renal
[7] = tested on: CAKI-1 renal
[8] = tested on: A498 renal
[9] = tested on: CCRF-CEM leukemia
[10] = tested on: MOLT-4 leukemia
[11] = tested on: SR leukemia
[12] = tested on: RPMI-8226 leukemia
[13] = tested on: OVCAR-8 ovarian
[14] = tested on: OVCAR-5 ovarian
[15] = tested on: OVCAR-4 ovarian
[16] = tested on: SK-OV-3 ovarian
[17] = tested on: IGROV1 ovarian
[18] = tested on: OVCAR-3 ovarian
[19] = tested on: HS 578T breast
[20] = tested on: NCI/ADR-RES ovarian

SMILES	growth [1]	growth [2]	growth [3]	growth [4]	growth [5]	growth [6]	growth [7] [%]	growth [8]	growth [9]	growth [10]	growth [11]	growth [12]	growth [13]	growth [14]	growth [15]	growth [16]	growth [17]	growth [18]	growth [19]	growth [20]
CC(C)C1=C[C@@]23CC[C@@H]4[C@](C)(CCC[C@]4(C)C(=O)NCc4ccccc4)[C@H]2C[C@@H]1[C@H]1C(=O)CCC(=O)[C@H]13	99.2%	49.8%	83.4%	48.1%	96.9%	70.7%	88.7	97.8%	9.73% (active)	16.2%	44.4%	40.4%	75.1%	83.8%	47.3%	105%	90.6%	86.9%	63.1%	74%
COC(=O)C[C@](O)(CCCC(C)(C)O)C(=O)O[C@H]1C(OC)=C[C@@]23CCC(=O)N2CCc2cc4c(cc2[C@@H]13)OCO4	110%	103%	115%	65%	101%	101%	94.3	76.6%	101%	73.4%	80.6%	106%	107%	102%	90.1%	103%	93%	94.8%	87.9%	102%
Cc1ccc2nc(-c3ccc(-c4nnc(SCC(=O)Nc5ccc(Cl)cc5)o4)cc3)[nH]c2c1	95%	58.7%	-3% (active)	56.6%	38.1%	7.34% (active)	21.7	73.9%	58.8%	35.6%	21.8%	43.2%	-11.8% (active)	63.1%	4.47% (active)	79.3%	37.8%	24%	40.5%	23.2%
Cc1noc2c(Cc3ccc([N+](=O)[O-])cc3)nn(CC(=O)N/N=C/c3ccc(Cl)cc3)c(=O)c12	90.5%	79.8%	54%	40.8%	71.9%	19.4%	52.3	80.1%	95.6%	97.8%	88.6%	84.7%	20.1%	73.7%	7.98% (active)	67.2%	63.2%	35.8%	10%	45.9%
Cc1noc2c(Cc3ccc([N+](=O)[O-])cc3)nn(CC(=O)N/N=C/c3ccc(Br)cc3)c(=O)c12	116%	90.2%	81%	57.7%	112%	43.6%	84	121%	103%	103%	97.6%	91.2%	48.9%	96.9%	17.9%	86.2%	95.9%	50.1%	41.5%	88.5%
O=C(N=Nc1c(O)[nH]c2ccc(Br)cc12)c1ccc2nc(-c3ccccc3)[nH]c2c1	-89.7% (active)	-4.61% (active)	-94.4% (active)	27.3%	-25.5% (active)	-47.3% (active)	16.8	-55.3% (active)	-16% (active)	-29% (active)	-5.76% (active)	-4.88% (active)	-94.5% (active)	-5.18% (active)	-92.1% (active)	-54.9% (active)	-39% (active)	-69.7% (active)	-25.9% (active)	76.7%
Nc1nnc(-c2c[nH]c3ccc(F)cc23)c(-c2c[nH]c3ncccc23)n1	93.7%	65.1%	46.9%	37.9%	82.9%	51.6%	33.9	104%	61.6%	48.8%	20.6%	60.3%	46.7%	78.8%	81.4%	92%	33.5%	59.3%	29.1%	101%
COc1ccc2c(c1)N=C(C(=O)O)/C2=C/c1sc(Nc2ccc(O)cc2)nc1O	81.6%	75.1%	80.9%	49.4%	99.2%	82.2%	92.1	98.2%	44.3%	43%	24.9%	65.7%	80.8%	109%	74.7%	86.1%	74.6%	72.9%	50.9%	93.3%
COc1ccc(-c2nc(-c3ccccc3)c(-c3ccccc3)n2-c2ccc(S(=O)(=O)Nc3ncccn3)cc2)cc1OC	108%	63.6%	76.3%	51.7%	91.8%	82.6%	76.5	55%	69%	70.5%	68.9%	60.3%	90.2%	82.8%	87%	95%	85.5%	90.1%	50.9%	96.7%
CN1C(=O)N(C)C2SC(N/N=C/C=C/c3ccccc3)=NC21 (stereo not given)	81.9%	86.6%	85.6%	58.4%	99.6%	92.7%	83.6	81.5%	47.5%	46.7%	13.2%	77.1%	93.1%	92.8%	72.4%	98.4%	68.5%	28.8%	89.7%	73.9%
Clc1cccc(N/N=C/c2c[nH]c3ccccc23)n1	73.3%	32.4%	16.8%	10.4%	71.7%	44.7%	35.5	75.7%	8.71% (active)	23.8%	13.7%	4.05% (active)	41%	52.2%	41.3%	63.7%	-4.86% (active)	-12.6% (active)	28.5%	-4.45% (active)
O=C(CSc1nnc(-c2c[nH]c3ccccc23)n1-c1ccccc1)c1ccc(Cl)cc1	33.7%	25.6%	64.6%	54.8%	84%	57.5%	64.5	57.3%	92.7%	104%	92.4%	83.2%	24.5%	90.7%	14.9%	72.1%	51.4%	73.9%	33.2%	5.85% (active)
N#Cc1ccc(-c2nn(-c3ccc(C(=O)O)cc3)cc2CNc2cccc(Br)c2)cc1	71.7%	65.9%	59.2%	60.5%	102%	66.8%	73.4	94.5%	23.7%	23.9%	40.2%	33.1%	49%	99.6%	75.5%	112%	79%	38.7%	52.6%	13%
CCCCSc1nc(Nc2ccc(/C(C)=N/NC(N)=S)cc2)c(C#N)c(-c2ccc(F)cc2)n1	72.9%	57.5%	29.2%	19.6%	46%	14.5%	45.2	63.1%	55.3%	63.6%	52.4%	58.2%	7.66% (active)	64.4%	16.3%	78.4%	49.6%	35.4%	28.8%	37.5%
O=C(CNc1nc(-c2ccccc2)cs1)Nc1cccc(Cl)c1	38.2%	13.6%	41.4%	9.97% (active)	52.5%	28.3%	28.4	66.5%	26.3%	7.42% (active)	-15% (active)	26%	32.1%	40.9%	32.5%	37.7%	29.4%	32.2%	32.4%	19.5%
